From PubChem BioAssay (NCATS)
Results filed as inconclusive are left out. Active and inactive are the calls of the source. Calls come from the whole dose curve; as a rule, active = well fitted cell-killing curve with a large enough effect; inconclusive = small, poorly fitted or top-dose-only effect; inactive = flat fitted curve, though single readings scatter.

Test: Cell Viability - LYMP2-008 (AID 980);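 note: cells exposed to compound for 24 h at 37 °C; nearly all actives have a fitted effect of over 60% in size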
Conditions: LYMP2-008 lymphoblastoid cell viability, qHTS; series mostly up to 92.2 µM; activity change, negative = cytotoxicity: at the top concentration
Description: NIH Chemical Genomics Center [NCGC]
NIH Molecular Libraries Screening Centers Network [MLSCN]
National Institutes of Environmental Health Sciences [NIEHS]
National Toxicology Program [NTP]
We have developed a 1536-well cell-based assay for quantitative high throughput screening (qHTS) against a number of cell lines to determine in vitro cytotoxicity of small molecules. This particular assay uses a human lymphoblastoid cell line (LYMP2-008) purchased from Coriell Institute for Medical Research.
NCGC Assay Protocol Summary:
The CellTiter-Glo luminescent cell viability assay (Promega) is a homogeneous method to measure the number of viable cells in culture. The end point readout of this assay is based on quantitation of intracellular ATP, an indicator of metabolic activity, using the luciferase reaction. Luciferase catalyzes the oxidation of beetle Luciferin to oxyluciferin and light in the presence of ATP. The luminescent signal is proportional to amount of ATP present.
Using the CellTiter-Glo luminescent cell viability assay, the amount of cellular ATP was measured in the lymphoblastoid cell line with complete culture medium following compound treatment for 24 hours. The assay was performed in opaque white Kalypsys 1536-well plates. In the screen, tetraoctylammonium bromide was used as positive control. Library compounds were measured for their ability to cause acute toxicity in the cell line, as reflected by a decrease in intracellular ATP levels, in a concentration-dependent manner. […] AC50 values were determined from concentration-response data modeled with the standard Hill equation.
qHTS protocol for CellTiter Glo lymphoblastoid cellular assay
[Step] [Parameter] [Value] [Description]
1. Reagent; 5 uL; 2500 lymphoblastoid cells/well
2. Time; 5 hr; 37 C incubation
4. Controls; 23 nL; Tetraoctylammonium bromide 6.4pM to 92 uM
5. Time; 24 hr; 37 C incubation
6. Reagent; 5 uL; CellTiter Glo reagent
7. Time; 30 min; Room Temperature
8. Detection; Luminescence; Viewlux plate reader
Keywords: cell viability, cytotoxicity, lymphoblastoid cell line, luminescence, NTPHTS, NTPHTS_NCGC, NIEHS, DSSTox, MLSMR, MLSCN, NIH Roadmap, qHTS, NCGC
% is set by controls: 0 for no effect and ±100 for the full control effect.

**Q.** With `Oc1c(Cl)c(Cl)c(Cl)c(Cl)c1Cl` as the compound, how does the “activity change, negative = cytotoxicity” value read?
**A.** -12% (inactive)

**Q.** For `O=Cc1ccccc1`, which “activity change, negative = cytotoxicity” value is on record?
**A.** -7.08% (inactive)

**Q.** With `CC(C)(c1ccc(OCC2CO2)cc1)c1ccc(OCC2CO2)cc1` (stereo not drawn) as the compound, how does the “activity change, negative = cytotoxicity” value read?
**A.** -26.5% (inactive)

**Q.** With `Oc1ccccc1Cl` as the compound, how does the “activity change, negative = cytotoxicity” value read?
**A.** 2.08% (inactive)

**Q.** For `CC(=O)/C=C/c1ccccc1`, which “activity change, negative = cytotoxicity” value is on record?
**A.** -5.44% (inactive)

**Q.** Which “activity change, negative = cytotoxicity” value does the source give for `CCOC(=O)c1ccccc1N` here?
**A.** -6.89% (inactive)

**Q.** With `c1ccc2c(c1)-c1cccc3cccc-2c13` as the compound, how does the “activity change, negative = cytotoxicity” value read?
**A.** 11% (inactive)

**Q.** Which “activity change, negative = cytotoxicity” value does the source give for `c1ccc(Nc2ccc3ccccc3c2)cc1` here?
**A.** -13.3% (inactive)

**Q.** With `CCOc1cc(C=O)ccc1O` as the compound, how does the “activity change, negative = cytotoxicity” value read?
**A.** -2.81% (inactive)

**Q.** Which “activity change, negative = cytotoxicity” value does the source give for `Cc1ccccc1O` here?
**A.** 4.42% (inactive)

**Q.** For `CC(C)COC(=O)c1ccccc1C(=O)OCC(C)C`, which “activity change, negative = cytotoxicity” value is on record?
**A.** -2.42% (inactive)

**Q.** Which “activity change, negative = cytotoxicity” value does the source give for `COC(=O)c1ccccc1C(=O)OC` here?
**A.** -8.07% (inactive)

**Q.** Which “activity change, negative = cytotoxicity” value does the source give for `COC1=CC(=O)OC(CCc2ccc3c(c2)OCO3)C1` (stereo not drawn) here?
**A.** -14.4% (inactive)
